Compound activity as filed in PubChem.
TRHR enhancer: allosterically enhances the human TRH receptor; P34981; TRHR cells, fluo-8 calcium fluorescence, EC20 TRH enhancement; enhancement, % at 2 µM; 0.66% of 360,000 active; AID 493056; in the data active means enhancement above about 30%; further: 0% is about no effect
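TRHR-expressing cells loaded with fluo-8 calcium dye were read kinetically (ex 480/em 530) during compound addition, then stimulated with an EC20 of TRH (10 nM final). Enhancement of the Gq-mediated intracellular calcium response was scored.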
D1 antagonist: blocks dopamine activation of the human D1 receptor; activity change, negative = inhibition, % at 10 µM; AID 504652; HEK293 TREx D1 cells, calcium flux, dopamine EC80; hits give low values; P21728; 3.2% of 360,000 active; in the data active means activity change below about -30%; further: on the % scale 0 is the no-effect control and ±100 the full control effect
Target sequence (P21728 whole entry, looked up): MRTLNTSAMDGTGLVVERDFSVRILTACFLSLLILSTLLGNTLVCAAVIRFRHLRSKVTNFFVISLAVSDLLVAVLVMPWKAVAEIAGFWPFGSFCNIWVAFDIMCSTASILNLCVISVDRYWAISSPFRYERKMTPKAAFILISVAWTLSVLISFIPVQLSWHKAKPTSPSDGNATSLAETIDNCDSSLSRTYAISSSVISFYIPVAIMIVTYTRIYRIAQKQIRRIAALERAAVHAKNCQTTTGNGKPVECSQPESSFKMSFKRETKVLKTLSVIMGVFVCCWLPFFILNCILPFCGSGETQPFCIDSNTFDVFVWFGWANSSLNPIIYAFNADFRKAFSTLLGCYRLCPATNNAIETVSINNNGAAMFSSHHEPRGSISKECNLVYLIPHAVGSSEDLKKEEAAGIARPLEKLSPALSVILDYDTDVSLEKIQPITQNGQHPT
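Compound effects on dopamine-evoked calcium signalling were measured in tetracycline-induced HEK293 Trex D1 cells. Dopamine at EC80 followed a 180 s compound pre-read, and fluorescence was tracked kinetically for 180 s more.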
D1 ag: agonists of human D1 dopamine receptor; P21728; activation, % at 2 µM; AID 504660; 1% of 360,000 active; HEK293 T-REx D1 cells, calcium flux, agonist mode; further: 0% is about no effect
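Tetracycline-induced HEK293 TREx D1 cells, force-coupled to calcium signalling, were dye-loaded with a no-wash calcium kit. Compound was pin-added after a 10 s baseline. Fluorescence was read kinetically at 1 cycle/s for 180 s, with calcium rises flagged as agonism.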
TRHR agonist: agonists of human TRH receptor; P34981; TRHR cells, calcium flux fluo-8, FDSS agonist mode; activation, % at 2 µM; 0.18% of 360,000 active; AID 493084; further: 0% is about no effect
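Read-out: compound-evoked intracellular calcium rise in TRHR cells, fluo-8 dye, kinetic FDSS fluorescence at 1 s/cycle following a 10-cycle baseline. Cells cultured overnight before dye loading (30 min–1.5 h, RT).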
D1 PAM: potentiators of human D1 dopamine receptor; P21728; HEK293 TREx D1 cells, calcium flux, dopamine EC20 potentiation; potentiation, % at 10 µM; 0.036% of 360,000 active; AID 504651; in the data active means potentiation above about 30%; further: 0% is about no effect
* hit, by the source's call; . = not tested or not shown. Rows were chosen to be rich in hits. Some 4.6% of all compounds tested hit in one or more screens of this group. Unless noted, no stated cut-off is given here; in the data, active means activation above about 30%; inactive means the rest.

SMILES | TRHR enhancer | D1 antagonist | D1 ag | TRHR agonist | D1 PAM
C=CCN1C=CC(=C/C=C(/C#N)C(=O)OCC)C=C1 | 0 | -13 | 93* | 37* | 13
c1ccc(COc2ccc(OCCCN3CCCC3)cc2)cc1 | -1 | -25 | 26 | 1 | -4
COc1ccc(CNC(C)CCc2ccccc2)cc1 (stereo unspecified) | 1 | 1 | 17 | 0 | -1
COC(=O)c1cc(S(=O)(=O)N2CCN(c3ccc(OC)cc3)CC2)c[nH]1 | 0 | 1 | 7 | 0 | -3
Cc1ccc(-c2nn(CC(=O)Nc3cccc(C(F)(F)F)c3)c(=O)c3ccccc23)cc1 | 2 | 9 | 4 | 0 | 4
CCc1nn(CC(=O)N2CCN(c3cccc(C)c3C)CC2)c(=O)c2cc3occc3n12 | -3 | -7 | 0 | -2 | -2
CC(C)c1ccc2c(c1)NC(c1ccc(F)cc1)=NC(c1cccs1)=N2 | 7 | 7 | 0 | 0 | 4
N#CCC(=O)Nc1ccc(C(=O)NCC(c2ccco2)N2CCCCC2)cc1 (stereo unspecified) | 38* | 2 | 4 | 1 | 1
CC(C)c1ccc(NC(=O)c2cc3sc(Cl)cc3n2C)cc1 | 8 | 10 | 7 | 0 | -4
COc1ccc(-c2cnc(C)o2)cc1S(=O)(=O)Nc1ccc(C)c(N(C)C)c1 | -2 | 5 | 1 | 0 | -1
COc1ccc(-c2nc3c4ccccc4n(CC(=O)N4CCN(c5ccccc5F)CC4)c(=O)n3n2)cc1 | -2 | . | -5 | 0 | -2
Cc1ccc(C)c(Nc2nn3c(=O)c4ccc(C(=O)NCc5cccs5)cc4nc3s2)c1 | 8 | 13 | 2 | 0 | 0
CCOC(=O)Cn1c(=N)n(CCOc2ccc(Br)cc2)c2ccccc21 | 2 | -22 | 51* | 3 | -2
COc1ccc(NC(=O)c2cc(OC)c(OC)c(OC)c2Br)cc1OC | 39* | -11 | 3 | 0 | -5
Cc1c(C(=O)Nc2cccc(F)c2)oc2c1-c1nn(Cc3c(F)cccc3Cl)cc1CC2 | -6 | -1 | 2 | 0 | -3
CSc1ncc(Cl)c(C(=O)Nc2ccc(S(=O)(=O)N3CCC(C)CC3)cc2)n1 | 9 | -17 | 5 | 1 | -1
CC(NC(=O)c1cc2cc(Br)ccc2oc1=N)c1ccccc1 (stereo unspecified) | -6 | -53* | 1 | 0 | 5
Fc1ccccc1CNCCCSc1nnnn1-c1ccccc1 | 6 | -9 | 6 | 0 | 0
Cc1ccc(CNC(=O)c2cc(Sc3ccc(F)cc3F)nc3ccccc23)cc1 | -2 | -13 | 7 | 1 | -2
Cc1ccc(NC(=O)CN2C(=O)CSc3ccc(S(=O)(=O)N(C)C)cc32)cc1C | -1 | -4 | 3 | 1 | 3
CN(C)/C=C(/C(=O)c1ccc(Cl)cc1)n1cncn1 | -1 | -33* | 3 | 0 | -3
Cc1cc(C)cc(OCc2nc(-c3cccnc3)no2)c1 | -8 | -30* | 3 | 0 | -1
CCN(CC)CC(C)CNC(=O)C1(O)c2ccccc2NC(=O)N1c1ccc(Cl)c(Cl)c1 (stereo unspecified) | -1 | -16 | 1 | 1 | -3
COc1ccccc1C(C)Nc1ccc(S(=O)(=O)N2CCN(C)CC2)cc1[N+](=O)[O-] (stereo unspecified) | -2 | -65* | 0 | 0 | -8
Cc1ccc(C(=O)c2cc3c(cc2N)OCCO3)cc1 | 0 | -76* | -1 | 0 | -5
SMILES | TRHR enhancer | D1 antagonist | D1 ag | TRHR agonist | D1 PAM
CCOC(=O)c1cnc2c(C)cc(C)cc2c1Nc1ccccc1OCC | -4 | -18 | 1 | 0 | 1
COc1ccccc1CNC(=O)c1cnn(-c2ccc(F)cc2F)c1C1CCN(C(=O)OC(C)(C)C)CC1 | -6 | -59* | 0 | -1 | -8
Cc1ccc(CNS(=O)(=O)NCc2ccccc2)cc1 | 38* | -25 | 2 | -1 | -2
CC(C)c1ccc(C(=O)NNC(=O)C2C3CCC(C3)C2C(=O)O)cc1 (stereo unspecified) | -1 | -75* | 0 | -1 | -4
CC(OC(=O)c1ccc(S(=O)(=O)N(C)C)cc1)C(=O)Nc1ccc(Cl)cn1 (stereo unspecified) | -3 | -60* | 6 | -1 | 0
CCc1ccccc1NC(=O)Cn1nc2c3cc(F)ccc3n(Cc3cccc(C)c3)cc-2c1=O | -8 | -22 | -2 | -1 | -3
COCCNS(=O)(=O)c1cc(OC)ccc1OC | -6 | . | 0 | 1 | 4
CCc1ccc(NC(=O)CSc2nc3c([nH]c4ccccc43)c(=O)n2C)cc1 | -7 | 10 | 0 | 0 | -4
CC(=NCCc1c(C)[nH]c2ccc(OCc3ccccc3)cc12)C1=C(O)CC(c2ccccc2)CC1=O (stereo unspecified) | 2 | -31* | 9 | 1 | 2
Cc1ccccc1CN1C(=O)c2ccccc2Sc2ccc(C(=O)NCCc3ccccc3)cc21 | 2 | 18 | 1 | 1 | 1
COc1ccc(C2(CNC(=O)C(=O)Nc3ccc(F)cc3)CCCC2)cc1OC | 32* | 6 | -1 | 1 | -1
Cc1ccc(NS(=O)(=O)c2ccc(C(=O)N3CCCC(C(F)(F)F)C3)cc2)cc1 (stereo unspecified) | -3 | -62* | 70* | 16 | 4
CCc1noc(C)c1C(=O)N1CCN(S(=O)(=O)c2cc(C)ccc2C)CC1 | -6 | -31* | -1 | 0 | 11
COc1ccc(NC(=O)CCn2c(=O)c3cccn3c3ccccc32)cc1 | -1 | 4 | 1 | -1 | 7
Cc1c(C(=O)NCc2cccc(Cl)c2)sc2ncnc(N(C)C3CCCCC3)c12 | -4 | -7 | 3 | 0 | -1
Cc1cc(NC(=O)CCc2ccc(C)o2)no1 | 0 | -42* | 1 | 0 | -9
CCOc1ccccc1NC(=O)CN1C(=O)CC(c2ccco2)Sc2ccccc21 (stereo unspecified) | -4 | 0 | 1 | 0 | -2
CCOc1ccc(NC(=O)NCCCN2CCN(c3ccc(F)cc3)CC2)cc1 | 3 | -36* | 14 | 0 | -4
Cc1c([S+](=O)([O-])N2CCN([S+](=O)([O-])c3c(F)cccc3F)CC2)sc2ccc(Cl)cc12 | 1 | -31* | 2 | 1 | -1
